Here are results for seven molecules from PubChem BioAssay (EPA / NIEHS).

SMILES strings stand for the structures. Activity calls are given as the source filed them. Rule for the calls: active = hit-call score of the fitted dose curve at least 0.9, where 1 is the maximum; inactive = score below 0.9.

Test [1] in a line: ATG_CRE_CIS: Attagene CIS-FACTORIAL HepG2 Assay for human cAMP Responsive Element (CRE) binding protein 3 (AID 2282926). As to conditions: HepG2 CRE cis-reporter, Attagene multiplexed mRNA; actives raise or lower the signal. In a few lines:
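Liver-derived HepG2, transfected with a CRE-containing reporter panel, exposed 24 h; transcript levels sized and quantified by capillary electrophoresis of labelled amplicons; signal changes either way referenced to vehicle.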

Test [2] deals with CCAAT/enhancer-binding protein beta (Homo sapiens) (UniProt P17676). The experiment in a line: ATG_C_EBP_CIS: Attagene CIS-FACTORIAL HepG2 Assay for human CCAAT/Enhancer Binding Protein (C/EBP) beta (AID 2282927). The following applies: HepG2 Attagene cis-factorial transcription factor reporter; actives raise or lower the signal. In a few lines:
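Following a 24 h incubation with test chemical, transfected HepG2 cells yielded RNA whose reporter transcripts were quantified by RT-PCR and fluorescent capillary electrophoresis, with DMSO serving as baseline for bidirectional fitting.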

Test [3] addresses Aryl hydrocarbon receptor (Homo sapiens) (UniProt P35869). The experiment in a line: ATG_Ahr_CIS: Attagene CIS-FACTORIAL HepG2 Assay for human Aryl Hydrocarbon Receptor (Ahr) (AID 2282930). The following applies: HepG2 AhR cis-factorial reporter transcription; actives raise or lower the signal. In outline:
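Values derive from bidirectional fitting against DMSO negative control. Underlying signal: cis-element reporter mRNA in transiently transfected HepG2, harvested 24 h post-dose and measured by RT-PCR plus capillary electrophoresis.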

Test [4] can be described thus: ATG_AP_1_CIS: Attagene CIS-FACTORIAL HepG2 Assay for human Activator Protein 1 (AP-1) (AID 2282931). The following applies: HepG2 Attagene cis-factorial AP-1 reporter mRNA; actives raise or lower the signal. In outline: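 After 24 h incubation with test chemical, RNA from transfected HepG2 cells was reverse-transcribed, amplified, fluorescently labelled and digested before capillary electrophoresis. Reporters were driven by cis-regulatory promoters; activity fitted bidirectionally versus DMSO.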

Test [5] can be described thus: ATG_BRE_CIS: Attagene CIS-FACTORIAL HepG2 Assay for human Bone Morphogenetic Protein (BMP) Response Element (BRE) (AID 2282933). As to conditions: HepG2 BMP response element reporter, Attagene transcription factor profiling; actives raise or lower the signal. In a few lines:
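HepG2 cells transiently transfected with CIS reporter units (endogenous TF activity, BMP response element), dosed 24 h. Reporter mRNA quantified by RT-PCR, fluorescent labelling and capillary electrophoresis; bidirectional fit vs DMSO baseline.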

Test [6] can be described thus: ATG_E_Box_CIS: Attagene CIS-FACTORIAL HepG2 Assay for human Enhancer Box (E-box) (AID 2282936). As to conditions: HepG2 E-box cis-reporter transcription, actives raise or lower the signal. In a few lines:
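Endogenous transcription factor activity was sensed in human HepG2 liver cells through transfected cis-promoter reporter units. After 24 h of dosing, total RNA was reverse-transcribed and reporter cDNA resolved by capillary electrophoresis.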

Test [7] is described as follows: ATG_M_19_CIS: Attagene CIS-FACTORIAL HepG2 Assay for M19 Transcription Factor (Internal Marker) (AID 2282939). The following applies: HepG2 Attagene CIS-FACTORIAL M19 internal marker reporter; actives raise or lower the signal. In a few lines:
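HepG2 cells transiently transfected with cis-regulated multiplexed reporter units, dosed 24 h. Reporter mRNA quantified by RT-PCR and capillary electrophoresis; internal background marker fitted bidirectionally versus DMSO.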

Test [8] can be described thus: ATG_GLI_CIS: Attagene CIS-FACTORIAL HepG2 Assay for human Zinc Finger Protein GLI1 (AID 2282945). The following applies: HepG2, Attagene cis-factorial reporter mRNA, GLI element; actives raise or lower the signal. In outline:
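HepG2 cells transiently transfected with cis-promoter multiplexed reporter units report endogenous transcription factor activity. After 24 h chemical exposure, reporter mRNA was quantified by RT-PCR, 6-FAM labelling, HpaI digestion and capillary electrophoresis, with bidirectional fitting against DMSO.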

In test [9] the target is Hypoxia-inducible factor 1-alpha (Homo sapiens) (UniProt Q16665). In words: ATG_HIF1a_CIS: Attagene CIS-FACTORIAL HepG2 Assay for human Hypoxia Inducible Factor 1 (HIF1A) (AID 2282951). As to conditions: HepG2 Attagene cis-factorial HIF1a reporter transcription; actives raise or lower the signal. In a few lines: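 Endogenous-TF cis reporter readout, human HepG2 cells, 24 h incubation; mRNA detected via RT-PCR and capillary electrophoresis fluorescence; DMSO-normalised bidirectional fitting.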
Sequence of Hypoxia-inducible factor 1-alpha (Homo sapiens) (Q16665 whole entry, looked up): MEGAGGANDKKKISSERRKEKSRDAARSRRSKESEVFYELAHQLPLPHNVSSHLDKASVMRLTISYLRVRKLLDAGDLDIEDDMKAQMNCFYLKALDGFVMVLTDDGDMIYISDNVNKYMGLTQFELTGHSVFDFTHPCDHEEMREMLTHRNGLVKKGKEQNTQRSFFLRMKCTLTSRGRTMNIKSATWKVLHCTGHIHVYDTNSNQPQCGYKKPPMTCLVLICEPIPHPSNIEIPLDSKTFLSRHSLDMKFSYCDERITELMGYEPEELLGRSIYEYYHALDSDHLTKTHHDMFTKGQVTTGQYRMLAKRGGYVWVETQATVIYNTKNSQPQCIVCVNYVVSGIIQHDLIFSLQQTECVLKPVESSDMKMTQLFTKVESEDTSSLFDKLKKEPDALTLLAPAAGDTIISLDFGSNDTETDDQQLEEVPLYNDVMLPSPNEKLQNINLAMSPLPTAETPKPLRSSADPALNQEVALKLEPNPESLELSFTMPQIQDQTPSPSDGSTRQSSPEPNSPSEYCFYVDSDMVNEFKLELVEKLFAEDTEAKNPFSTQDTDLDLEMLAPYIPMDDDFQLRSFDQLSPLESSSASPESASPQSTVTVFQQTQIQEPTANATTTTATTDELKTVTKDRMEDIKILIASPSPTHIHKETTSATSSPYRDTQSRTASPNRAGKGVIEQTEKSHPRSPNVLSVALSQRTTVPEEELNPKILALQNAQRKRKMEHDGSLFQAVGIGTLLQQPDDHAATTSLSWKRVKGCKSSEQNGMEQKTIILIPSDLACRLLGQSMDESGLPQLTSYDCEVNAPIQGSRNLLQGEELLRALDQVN

For test [10], the target named is Hepatocyte nuclear factor 6 (Homo sapiens) (UniProt Q9UBC0). In words: ATG_HNF6_CIS: Attagene CIS-FACTORIAL HepG2 Assay for human Hepatocyte Nuclear Factor 6 (HNF6) (AID 2282952). As to conditions: HepG2 Attagene cis-factorial HNF6 reporter transcription; actives raise or lower the signal. In outline: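 Twenty-four-hour chemical treatment of reporter-transfected HepG2 cells precedes RNA isolation, DNase-treated reverse transcription and PCR of reporter sequences. Labelled fragments are sized by capillary electrophoresis and fitted bidirectionally versus DMSO.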
Sequence of Hepatocyte nuclear factor 6 (Homo sapiens) (Q9UBC0 whole entry, looked up, the tested form may be a part): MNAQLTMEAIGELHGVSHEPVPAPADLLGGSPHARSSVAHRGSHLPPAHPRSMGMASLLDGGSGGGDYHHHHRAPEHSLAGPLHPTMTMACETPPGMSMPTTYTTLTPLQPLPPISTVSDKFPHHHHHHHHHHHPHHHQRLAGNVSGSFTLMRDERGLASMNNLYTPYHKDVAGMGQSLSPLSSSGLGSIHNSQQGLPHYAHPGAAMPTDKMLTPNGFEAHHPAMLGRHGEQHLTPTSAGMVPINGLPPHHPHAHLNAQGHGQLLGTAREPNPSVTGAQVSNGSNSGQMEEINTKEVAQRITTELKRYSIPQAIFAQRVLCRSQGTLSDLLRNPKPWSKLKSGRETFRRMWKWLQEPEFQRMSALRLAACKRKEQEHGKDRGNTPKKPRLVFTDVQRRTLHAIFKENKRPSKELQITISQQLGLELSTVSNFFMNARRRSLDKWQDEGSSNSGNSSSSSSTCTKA

The target of test [11] is Heat shock factor protein 1 (Homo sapiens) (UniProt Q00613). The experiment in a line: ATG_HSE_CIS: Attagene CIS-FACTORIAL HepG2 Assay for human Heat Shock Transcription Factor 1 (HSE) (AID 2282953). As to conditions: HepG2 HSE cis-reporter, Attagene RNA transcription; actives raise or lower the signal. In a few lines:
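HepG2 cells transfected with cis-promoter reporter units sensing endogenous transcription factor activity; reporter mRNA quantified 24 h post-dose by RT-PCR and capillary electrophoresis of 6-FAM-labelled products. Bidirectional fitting against DMSO.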

The nature of test [12]: ATG_TA_CIS: Attagene CIS-FACTORIAL HepG2 Assay for human TA Basal Promoter (AID 2282964). The following applies: HepG2 Attagene CIS-factorial TA basal promoter reporter; actives raise or lower the signal. In outline:
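HepG2 cells transiently transfected with multiple reporter units under cis promoter elements, reporting endogenous transcription factor activity; this endpoint tracks the TA basal promoter as background control. Reporter mRNA after 24 h dosing measured by RT-PCR/capillary electrophoresis; bidirectional fits versus DMSO.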

Test [13] is described as follows: ATG_VDRE_CIS: Attagene CIS-FACTORIAL HepG2 Assay for human Vitamin D Receptor Element (VDRE) (AID 2282968). As to conditions: HepG2 VDRE cis-reporter transcription, actives raise or lower the signal. In outline:
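Steps: transfect HepG2 with multiple reporter transcription units; dose chemicals 24 h; isolate RNA; RT-PCR; label with 6-FAM primer extension; HpaI digest; capillary electrophoresis. Curves fitted both directions against DMSO.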

In test [14] the target is X-box-binding protein 1 (Homo sapiens) (UniProt P17861). The experiment in a line: ATG_Xbp1_CIS: Attagene CIS-FACTORIAL HepG2 Assay for human X-box Binding Protein 1 (XBP1) (AID 2282972). The following applies: HepG2 XBP1 cis-element reporter, Attagene multiplex; actives raise or lower the signal. In outline:
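Changes in reporter transcript abundance, read by RT-PCR and capillary electrophoresis, reflect endogenous transcription factor activity. Transfected HepG2 cells received compound for 24 hours; DMSO defined baseline for bidirectional analysis.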

The target of test [15] is Nuclear respiratory factor 1 (Homo sapiens) (UniProt Q16656). In words: ATG_NRF1_CIS: Attagene CIS-FACTORIAL HepG2 Assay for human Nuclear Respiratory Factor 1 (NRF1) Orphan Gene (AID 2282987). The following applies: HepG2 NRF1 cis-element reporter, Attagene multiplex; actives raise or lower the signal. In a few lines: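 Endogenous factor activity was captured via cis-element-driven reporter transcripts in HepG2 cells. Following 24 h chemical treatment, transcripts were quantified by RT-PCR and capillary electrophoresis.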
Sequence of Nuclear respiratory factor 1 (Homo sapiens) (Q16656 whole entry, looked up): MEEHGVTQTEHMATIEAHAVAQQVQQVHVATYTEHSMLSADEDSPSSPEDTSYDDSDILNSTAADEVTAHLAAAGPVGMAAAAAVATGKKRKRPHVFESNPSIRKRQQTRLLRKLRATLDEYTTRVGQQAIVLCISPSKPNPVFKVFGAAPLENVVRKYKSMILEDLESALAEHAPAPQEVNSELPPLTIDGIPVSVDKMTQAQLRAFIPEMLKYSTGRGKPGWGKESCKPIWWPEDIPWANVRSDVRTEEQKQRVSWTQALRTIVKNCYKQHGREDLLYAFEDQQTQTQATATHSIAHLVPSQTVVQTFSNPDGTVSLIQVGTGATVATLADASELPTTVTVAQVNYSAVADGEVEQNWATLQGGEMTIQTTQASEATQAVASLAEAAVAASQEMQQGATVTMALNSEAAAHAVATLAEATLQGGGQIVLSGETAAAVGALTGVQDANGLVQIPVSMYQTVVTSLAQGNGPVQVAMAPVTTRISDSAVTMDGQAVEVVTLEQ

Test [16] concerns the target Myc proto-oncogene protein (Homo sapiens) (UniProt P01106). The experiment in a line: ATG_Myc_CIS: Attagene CIS-FACTORIAL HepG2 Assay for human Myelocytomatosis (Myc) Proto-Oncogene Transcription Factor (AID 2282990). As to conditions: HepG2, Attagene cis-reporter transcription factor activity; actives raise or lower the signal. In a few lines:
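Multiplexed cis-reporter transcription in HepG2 cells after 24 h chemical treatment. Reporter mRNA measured by RT-PCR and capillary electrophoresis fluorescence; activity fitted bidirectionally against DMSO control.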

Test [17] can be described thus: ATG_NRF2_ARE_CIS: Attagene CIS-FACTORIAL HepG2 Assay for human Nuclear Factor Erythroid 2 Related Factor 2 (NFR2) response to Antioxidant Response Elements (ARE) (AID 2282992). The following applies: HepG2 Attagene ARE/NRF2 reporter, transcription factor activity; actives raise or lower the signal. In a few lines:
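Using transiently transfected HepG2 cells exposed for 24 h, reporter mRNA levels were determined by RT-PCR with fluorescent primer extension and capillary electrophoresis, analysed for gain or loss of signal against DMSO.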

Test [18] in a line: ATG_Oct_MLP_CIS: Attagene CIS-FACTORIAL HepG2 Assay for human Octamer-Binding Transcription Factor (Oct) (AID 2282993). As to conditions: HepG2 Attagene cis-factorial Oct reporter, mRNA; actives raise or lower the signal. In a few lines: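 HepG2 cells transiently transfected with cis-element-driven reporter transcription units (endogenous TF activity); 24 h compound exposure. Reporter mRNA quantified by RT-PCR, 6-FAM labelling, HpaI digestion and capillary electrophoresis; bidirectional fit versus DMSO baseline.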

Test [19] can be described thus: ATG_M_06_CIS: Attagene CIS-FACTORIAL HepG2 Assay for M06 Transcription Factor (Internal Marker) (AID 2282950). The following applies: HepG2 Attagene CIS-FACTORIAL M06 internal marker reporter; actives raise or lower the signal. In outline:
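Internal background marker within multiplexed cis-reporter HepG2 system. Cells transiently transfected, dosed 24 h; reporter mRNA measured by RT-PCR, HpaI digestion and capillary electrophoresis. Bidirectional fit relative to DMSO.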

For test [20], the target named is Cellular tumor antigen p53 (Homo sapiens) (UniProt P04637). The experiment in a line: ATG_p53_CIS: Attagene CIS-FACTORIAL HepG2 Assay for human p53 Transcription Factor (AID 2282994). As to conditions: HepG2 p53 cis-element reporter, Attagene mRNA; actives raise or lower the signal. In a few lines: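 In HepG2 cells, reporter transcription units under cis-regulatory promoters were transiently introduced. Following 24 h treatment, RNA was processed to labelled, digested cDNA fragments read by capillary electrophoresis; fitting was bidirectional versus DMSO.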
Sequence of Cellular tumor antigen p53 (Homo sapiens) (P04637 whole entry, looked up, the tested form may be a part): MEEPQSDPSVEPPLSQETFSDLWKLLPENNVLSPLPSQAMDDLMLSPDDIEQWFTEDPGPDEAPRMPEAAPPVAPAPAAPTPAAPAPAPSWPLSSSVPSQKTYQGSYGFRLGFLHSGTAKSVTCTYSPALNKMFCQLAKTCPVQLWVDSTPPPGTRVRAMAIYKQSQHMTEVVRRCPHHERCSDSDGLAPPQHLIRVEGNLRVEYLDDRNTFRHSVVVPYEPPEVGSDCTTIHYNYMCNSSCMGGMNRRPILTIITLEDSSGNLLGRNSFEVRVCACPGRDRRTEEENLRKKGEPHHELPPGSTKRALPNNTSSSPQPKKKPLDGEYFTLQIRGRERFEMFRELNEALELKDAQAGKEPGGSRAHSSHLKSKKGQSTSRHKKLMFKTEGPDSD

Sequence of Heat shock factor protein 1 (Homo sapiens) (Q00613 whole entry, looked up): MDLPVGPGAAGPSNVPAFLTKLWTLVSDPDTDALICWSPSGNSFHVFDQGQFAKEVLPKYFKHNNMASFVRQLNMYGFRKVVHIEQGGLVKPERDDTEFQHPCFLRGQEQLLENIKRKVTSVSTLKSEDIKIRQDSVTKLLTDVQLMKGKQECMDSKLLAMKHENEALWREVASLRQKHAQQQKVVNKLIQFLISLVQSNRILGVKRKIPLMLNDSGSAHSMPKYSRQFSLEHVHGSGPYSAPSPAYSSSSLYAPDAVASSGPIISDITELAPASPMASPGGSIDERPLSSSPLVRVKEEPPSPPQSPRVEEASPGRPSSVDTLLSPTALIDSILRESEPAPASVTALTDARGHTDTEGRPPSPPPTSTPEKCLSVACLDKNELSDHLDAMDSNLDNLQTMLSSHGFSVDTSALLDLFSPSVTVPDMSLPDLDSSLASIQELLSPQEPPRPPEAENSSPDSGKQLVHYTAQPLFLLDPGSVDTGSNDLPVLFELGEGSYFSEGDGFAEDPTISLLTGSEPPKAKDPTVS
Sequence of Aryl hydrocarbon receptor (Homo sapiens) (P35869 whole entry, looked up): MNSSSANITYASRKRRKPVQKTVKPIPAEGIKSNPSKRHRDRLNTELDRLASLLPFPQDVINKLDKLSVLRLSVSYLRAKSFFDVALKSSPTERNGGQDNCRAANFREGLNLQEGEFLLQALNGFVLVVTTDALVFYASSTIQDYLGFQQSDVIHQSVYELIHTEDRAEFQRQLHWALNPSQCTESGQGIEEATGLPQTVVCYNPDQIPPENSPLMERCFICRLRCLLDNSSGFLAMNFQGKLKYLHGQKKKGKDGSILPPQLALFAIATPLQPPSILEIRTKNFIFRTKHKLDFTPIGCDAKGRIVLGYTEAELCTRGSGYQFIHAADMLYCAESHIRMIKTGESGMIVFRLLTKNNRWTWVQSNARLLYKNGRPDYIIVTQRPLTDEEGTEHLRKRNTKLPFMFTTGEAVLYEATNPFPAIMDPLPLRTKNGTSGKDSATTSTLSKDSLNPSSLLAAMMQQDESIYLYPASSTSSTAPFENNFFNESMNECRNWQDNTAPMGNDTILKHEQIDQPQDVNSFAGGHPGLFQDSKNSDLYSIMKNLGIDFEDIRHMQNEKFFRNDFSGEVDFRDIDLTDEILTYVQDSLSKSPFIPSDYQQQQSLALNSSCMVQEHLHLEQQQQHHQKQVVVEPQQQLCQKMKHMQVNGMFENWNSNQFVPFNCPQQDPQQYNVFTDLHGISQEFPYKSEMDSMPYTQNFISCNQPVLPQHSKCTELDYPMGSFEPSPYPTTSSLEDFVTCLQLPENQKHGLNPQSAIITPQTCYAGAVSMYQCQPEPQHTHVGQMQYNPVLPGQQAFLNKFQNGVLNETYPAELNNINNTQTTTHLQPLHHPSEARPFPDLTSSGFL
Sequence of Myc proto-oncogene protein (Homo sapiens) (P01106 whole entry, looked up): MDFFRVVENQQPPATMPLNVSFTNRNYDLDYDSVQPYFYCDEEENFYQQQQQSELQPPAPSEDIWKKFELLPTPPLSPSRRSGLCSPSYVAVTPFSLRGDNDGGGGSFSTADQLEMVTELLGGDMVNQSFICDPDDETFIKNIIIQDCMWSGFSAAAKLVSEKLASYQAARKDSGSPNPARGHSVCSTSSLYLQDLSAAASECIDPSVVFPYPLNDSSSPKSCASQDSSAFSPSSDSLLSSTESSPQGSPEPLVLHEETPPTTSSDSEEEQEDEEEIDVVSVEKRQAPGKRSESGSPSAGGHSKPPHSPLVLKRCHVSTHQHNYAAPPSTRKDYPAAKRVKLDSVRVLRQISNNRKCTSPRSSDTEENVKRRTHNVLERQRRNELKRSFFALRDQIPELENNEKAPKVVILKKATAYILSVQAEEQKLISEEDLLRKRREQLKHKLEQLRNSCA
Sequence of CCAAT/enhancer-binding protein beta (Homo sapiens) (P17676 whole entry, looked up): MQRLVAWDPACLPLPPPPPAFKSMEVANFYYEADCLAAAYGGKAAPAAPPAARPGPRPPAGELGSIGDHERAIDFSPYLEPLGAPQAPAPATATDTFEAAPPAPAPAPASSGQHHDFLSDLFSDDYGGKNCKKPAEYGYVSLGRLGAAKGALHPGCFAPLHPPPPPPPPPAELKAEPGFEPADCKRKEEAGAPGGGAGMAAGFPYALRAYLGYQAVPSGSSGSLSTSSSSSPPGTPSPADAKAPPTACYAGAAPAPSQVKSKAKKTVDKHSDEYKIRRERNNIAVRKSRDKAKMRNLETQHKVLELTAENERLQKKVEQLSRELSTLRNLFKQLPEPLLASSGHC
Sequence of X-box-binding protein 1 (Homo sapiens) (P17861 whole entry, looked up): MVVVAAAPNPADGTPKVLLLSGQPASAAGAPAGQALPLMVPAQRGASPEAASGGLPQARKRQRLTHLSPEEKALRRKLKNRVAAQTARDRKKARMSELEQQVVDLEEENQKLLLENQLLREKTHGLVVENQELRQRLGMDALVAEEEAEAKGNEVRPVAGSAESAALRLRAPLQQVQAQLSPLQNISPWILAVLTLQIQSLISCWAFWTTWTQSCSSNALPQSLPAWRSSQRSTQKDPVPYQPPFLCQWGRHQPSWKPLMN

For `CCOP(O)OCC`, the molecule was classed as inactive in [1], in [2], in test [3], in [4], in test [5] and in test [6]. Also, the outcome in test [7], in test [8], in test [9], in test [10], in test [11] and in [12] was inactive. The molecule was classed as inactive in test [13], in [14], in test [15], in test [16], in test [17] and in [18].
As to `Cc1ccccc1CCl`, the molecule was called inactive in [1], in test [2], in [3], in test [4], in test [5] and in test [7]. For the same molecule, the result in [8], in test [19], in test [9], in test [10], in [11] and in test [12] was inactive. Also, the result in test [13], in [14], in test [15], in test [16], in test [17] and in [18] was inactive. In [20], the molecule was classed as inactive.
Consider `CC1(C)CC(=O)CC(C)(C)N1[O]`, for which the call in test [1], in [2], in [3], in test [4], in test [5] and in test [6] was inactive. In addition, the molecule was called inactive in test [7], in test [8], in test [19], in test [9], in [10] and in [11]. Moreover, the call in test [12], in [13], in test [14], in [15], in [16] and in test [18] was inactive. The result in test [20] was inactive. Moreover, the concentration at half-maximal activity (AC50) in [17] is 19.8 µM (active).
As to `CCC[N+](=O)[O-]`, the molecule was classed as inactive in [1], in [2], in [4], in test [5], in test [6] and in test [7]. The outcome in [8], in [9], in test [10], in [11], in [12] and in [13] was inactive. For the same molecule, the molecule was called inactive in test [14], in test [15], in [16], in test [17], in [18] and in test [20]. In addition, in [3], the concentration at half-maximal activity (AC50) was 68.9 µM (active).
In the case of `O=C(CCN1CC1)OCC(CO)(COC(=O)CCN1CC1)COC(=O)CCN1CC1`, the call in test [1], in [2], in [3], in test [4], in [5] and in test [6] was inactive. Further, the result in test [7], in test [8], in test [19], in [9], in test [10] and in [11] was inactive. Also, the outcome in test [12], in test [14], in [15], in [16], in test [17] and in test [18] was inactive. Moreover, the result in test [20] was inactive.
In the case of `CNC(=O)Oc1cc(C)c(SC)c(C)c1`, the molecule was called inactive in test [1], in [2], in test [3], in test [4], in test [5] and in [6]. The outcome in test [7], in test [19], in [9], in test [10], in test [11] and in test [12] was inactive. Further, the molecule was classed as inactive in [15], in test [16], in [17] and in test [20]. Besides, the concentration at half-maximal activity (AC50) was 51.8 µM (active) in [13], 68.3 µM (active) in test [14] and 68.7 µM (active) in test [18].
Turning to `C=CC(=O)OCC(CC)CCCC` (stereo not drawn), the call in test [1], in test [2], in test [3], in test [4], in [5] and in test [6] was inactive. Moreover, the outcome in test [7], in [8], in test [9], in test [10], in [11] and in test [12] was inactive. Moreover, the result in [13], in [14], in test [15], in [16], in test [18] and in [20] was inactive. Further, the AC50 in test [17] is 100 µM (active).

The term AC50 denotes the concentration at which the activity in the assay is half-maximal.
